Source: PubChem BioAssay (National Center for Advancing Translational Sciences (NCATS))
HEK293 tox: cytotoxic in the GLP-1 receptor inverse agonist counter-screen | HEK293 cAMP-luciferase reporter cells, luminescence, 24 h | Potency, µM (series often up to 38.3 µM), for inactives: at the top dose activity change, negative = inhibition, usual class: inhibitors | actives 0.13% (n = 410,000);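 note: loss of luciferase light is scored as toxicity; % is set by controls: 0 for no effect and ±100 for the full control effect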
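Seeding density was 200 cells/uL; after overnight-length (12 h) culture, 23 nL compounds went on for 24 h at 37 °C. Readout used a luciferase detection reagent, luminescence taken after 12 min at room temperature.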
USP1 inh: inhibitors of human USP1/UAF1 deubiquitinase | O94782 | recombinant USP1/UAF1, Ub-Rhodamine cleavage fluorescence | Potency, µM (series often up to 57.1 µM), without a hit: at the highest dose activity change, negative = inhibition, usual class: inhibitors | actives 0.23% (n = 390,000) | AID 743255; note: % is set by controls: 0 for no effect and ±100 for the full control effect; nearly all actives have a fitted effect of over 60% in size
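High-throughput fluorogenic screen: 1nM USP1/UAF1 complex, Ub-Rho substrate 150nM final, 50mM HEPES pH 7.8 with 0.5mM EDTA, 0.1 mg/ml BSA, 1mM TCEP and 0.01% Tween-20.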
EPAC1 ag: activates human EPAC1 exchange factor; EPAC1 agonist qHTS, biochemical assay; response scale: 100% = response to 6.5 mM cAMP; O95398; actives 0.073% (n = 360,000); AID 720707; Potency, µM (series often up to 154 µM), for inactives: at the highest dose activation, hits mostly activators; note: nearly all actives have a fitted effect of over 60% in size
Target sequence (O95398 whole entry, looked up): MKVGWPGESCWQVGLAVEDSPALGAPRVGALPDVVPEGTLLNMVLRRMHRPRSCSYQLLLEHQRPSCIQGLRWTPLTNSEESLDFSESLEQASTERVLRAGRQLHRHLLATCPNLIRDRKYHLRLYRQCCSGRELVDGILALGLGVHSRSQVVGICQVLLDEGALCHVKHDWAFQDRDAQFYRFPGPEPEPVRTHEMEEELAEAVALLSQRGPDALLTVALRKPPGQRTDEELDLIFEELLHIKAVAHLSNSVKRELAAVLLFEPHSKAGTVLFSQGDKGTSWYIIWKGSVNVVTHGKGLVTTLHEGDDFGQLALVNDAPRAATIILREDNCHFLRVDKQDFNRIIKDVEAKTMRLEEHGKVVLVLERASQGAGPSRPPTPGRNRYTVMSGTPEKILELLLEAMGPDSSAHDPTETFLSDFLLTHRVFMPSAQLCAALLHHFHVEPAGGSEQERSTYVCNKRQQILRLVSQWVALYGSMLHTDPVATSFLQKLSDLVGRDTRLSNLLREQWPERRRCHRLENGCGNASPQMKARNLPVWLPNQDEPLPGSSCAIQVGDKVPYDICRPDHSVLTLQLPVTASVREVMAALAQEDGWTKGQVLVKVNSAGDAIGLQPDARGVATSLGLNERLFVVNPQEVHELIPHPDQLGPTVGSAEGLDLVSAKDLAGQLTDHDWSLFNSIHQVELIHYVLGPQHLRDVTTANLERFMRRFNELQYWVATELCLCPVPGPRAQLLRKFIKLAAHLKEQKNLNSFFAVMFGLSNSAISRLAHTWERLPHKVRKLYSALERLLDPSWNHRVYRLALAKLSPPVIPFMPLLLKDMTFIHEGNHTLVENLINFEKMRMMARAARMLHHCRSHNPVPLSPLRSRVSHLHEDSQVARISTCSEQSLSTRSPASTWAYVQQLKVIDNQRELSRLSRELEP
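Multi-concentration qHTS readout: loss of Rap1B-bound BODIPY-GDP fluorescence driven by 100 nM EPAC1 with excess GDP (50 uM), monitored kinetically at room temperature; agonist response expressed relative to 6.5 mM cAMP.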
EPAC2 antag: blocks human EPAC2 exchange factor | EPAC2 GEF exchange of Rap1B-BODIPY-GDP, fluorescence | Q8WZA2 | actives 0.18% (n = 360,000) | AID 720708 | Potency, µM (series often up to 114 µM), for the others: at the top dose activity, negative = inhibition, hits mostly inhibitors; note: % is set by controls: 0 for no effect and ±100 for the full control effect; nearly all actives have a fitted effect of over 45% in size
EPAC2 agonist: EPAC2 (human) agonism. EPAC2 activation, biochemical qHTS; response scale: 100% = 6.5 mM cAMP response. Q8WZA2. Potency, µM (top dose mostly 154 µM), for the others: at the top dose activation, usual class: activators. actives 0.079% (n = 360,000); note: nearly all actives have a fitted effect of over 50% in size
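Compounds were titrated in qHTS against a Rap1B-BODIPY-GDP (250 nM) complex with EPAC2 (100 nM) and GDP (50 uM). BODIPY-GDP release tracked at 480/540 nm over 30 min at room temperature, normalized to 6.5 mM cAMP.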
EPAC1 antagonist: blocks human EPAC1 exchange factor; actives 0.14% (n = 360,000); O95398; Potency, µM (highest dose often 115 µM), inactives show at the highest dose activity change, negative = inhibition, usual class: inhibitors; EPAC1 GEF assay, Rap1b-BODIPY-GDP exchange fluorescence;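 note: plate controls were vehicle for no effect and positive control for full effect; nearly all actives have a fitted effect of over 50% in size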
* = called active by the depositor; [ ] = another dose, or the depositor's remark. Sampled rows, rich in hits. Any-hit rate of the full collection: about 0.55%. Calls come from the whole dose curve; as a rule, active = well fitted curve in the direction sought with a large enough effect; inconclusive = small, poorly fitted or top-dose-only effect, or another doubt; inactive = no such curve, though single readings can be large; an effect the other way counts as inactive or inconclusive. Potency is the fitted concentration of half-maximal effect.

For C[N+]1=C(/C=C/Nc2ccccc2Cl)C(C)(C)c2ccccc21 the results were HEK293 tox -7%[1.53 µM], USP1 inh -16%, EPAC1 ag -4%, EPAC2 antag 16%, EPAC2 agonist -1% and EPAC1 antagonist 19%.
Screening O=C(Nc1sc2c(c1C(=O)O)CCCC2)c1ccc(Cl)cc1 returned HEK293 tox -19%, USP1 inh -21%, EPAC1 ag -10%, EPAC2 antag -14%, EPAC2 agonist -2% and EPAC1 antagonist 28µM*.
CCN(CC)C(=O)CSc1nc(-c2ccc(C)cc2)nc2c1Cc1c(CO)cnc(C)c1O2 was read as HEK293 tox -17% and USP1 inh -8%.
Cc1ccc(-n2c(C)cc(C(=O)C(=O)Nc3ccccc3)c2C)c(C)c1 was read as HEK293 tox -7% and USP1 inh -23%.
For O=C(Nc1ccc2c(c1)OCO2)c1cc(-c2cccnc2)nc2ccccc12 the results were HEK293 tox -9%, USP1 inh -26%, EPAC1 ag 2%, EPAC2 antag 3%, EPAC2 agonist 2% and EPAC1 antagonist 8%.
`Cc1nc(C)c(-c2csc(Nc3ccc(C(=O)O)c(O)c3)n2)s1` gave HEK293 tox 2%, USP1 inh -5%, EPAC1 ag 19%, EPAC2 antag 10µM*, EPAC2 agonist -1% and EPAC1 antagonist inconclusive.
For CCN(CC)c1ccc(/C=C(\C#N)C(=O)NCc2ccccc2)cc1 the results were HEK293 tox 14%, USP1 inh -23%, EPAC1 ag 100µM*, EPAC2 antag 28%, EPAC2 agonist 8% and EPAC1 antagonist -2%.
For COc1ccc(/C(C)=N/NC(=S)Nc2cc(C)ccc2C)cc1 the results were HEK293 tox 3.5µM*, USP1 inh -8%, EPAC1 ag 14%, EPAC2 antag -19%, EPAC2 agonist 24% and EPAC1 antagonist 3%.
`Cc1ccc(-c2ocnc2C(=O)Nc2ccccc2NC(=O)c2ccccn2)cc1` gave HEK293 tox 1.1µM*, USP1 inh -7%, EPAC1 ag 8%, EPAC2 antag inconclusive, EPAC2 agonist 17% and EPAC1 antagonist inconclusive.
`CC(C)Cc1csc(NC(=O)c2ccccc2Cl)c1C(=O)O` gave HEK293 tox -9%[1.53 µM], USP1 inh -7%, EPAC1 ag 12%, EPAC2 antag 8%, EPAC2 agonist 6% and EPAC1 antagonist 9%.
For N#C/C(=C(/O)COC(=O)CSc1ccc(Cl)cc1)c1nc2ccccc2[nH]1 the results were HEK293 tox 8.9µM*, USP1 inh -1%, EPAC1 ag -3%, EPAC2 antag -5%, EPAC2 agonist 11% and EPAC1 antagonist -2%.
For COc1cc(/C=C2\SC(=S)N(CCCCC(=O)O)C2=O)ccc1OS(=O)(=O)c1ccc(C)cc1 the results were HEK293 tox -3%, USP1 inh inconclusive, EPAC1 ag 8%, EPAC2 antag -9%, EPAC2 agonist 1% and EPAC1 antagonist inconclusive.
Screening O=C(CN1CCN(Cc2ccc(F)cc2Cl)S1(=O)=O)Nc1ccc(F)cc1 returned HEK293 tox -30% and USP1 inh 5%.
Screening CC1CCN(c2ccc3c(c2)S(=O)(=O)c2cccc(C(=O)NCc4cccc(F)c4)c2C3=O)CC1 returned HEK293 tox 7%, USP1 inh inconclusive, EPAC1 ag 100µM*, EPAC2 antag inactive, EPAC2 agonist -4% and EPAC1 antagonist 62%.
Screening COc1ccccc1NC(=O)CCCCCN1C(=O)c2cccc([N+](=O)[O-])c2C1=O returned HEK293 tox 8%, USP1 inh -2%, EPAC1 ag 0%, EPAC2 antag -3%, EPAC2 agonist 13% and EPAC1 antagonist -4%.
O=C(CN1C(=O)N/C(=C\c2ccccc2OCc2ccc(C(=O)O)cc2)C1=O)Nc1ccccc1F was read as HEK293 tox 20%, USP1 inh inconclusive, EPAC1 ag 0%, EPAC2 antag 1%, EPAC2 agonist 9% and EPAC1 antagonist 35µM*.
For COC(=O)C1=CN(Cc2cccs2)C=C(C(=O)OC)C1c1cccc(O)c1 the results were HEK293 tox 93%, USP1 inh -14%, EPAC1 ag 1%, EPAC2 antag 50µM*, EPAC2 agonist -6% and EPAC1 antagonist 1%.
For C=CCN(CC=C)Cc1cc(=O)oc2cc(OC)c(Cl)cc12 the results were HEK293 tox -13%, EPAC1 ag -4%, EPAC2 antag 32µM*, EPAC2 agonist 14% and EPAC1 antagonist -20%.
COc1ccc(/C=C2/SC(c3ccc(C)cc3)=NC2=O)cc1OC was read as HEK293 tox 53%, USP1 inh inconclusive, EPAC1 ag 24%, EPAC2 antag 11%, EPAC2 agonist 9% and EPAC1 antagonist 4%.
Screening COc1ccc(C(=O)/C=C2/C(=O)Nc3ccccc32)c(OC)c1 returned HEK293 tox 10µM*, USP1 inh -17%, EPAC1 ag -5%, EPAC2 antag 8%, EPAC2 agonist 1% and EPAC1 antagonist -6%.
`C#CC(C)(C)NS(=O)(=O)c1cc(-c2nnc(Nc3ccc(C)cc3)c3ccccc23)ccc1C` gave HEK293 tox 0% and USP1 inh -28%.
For Oc1cccc(C=Nc2cccc3ccccc23)c1O the results were HEK293 tox inconclusive, USP1 inh inconclusive, EPAC1 ag -5%, EPAC2 antag 12%, EPAC2 agonist 12% and EPAC1 antagonist 50µM*.
For CCOC(=O)C1CCN(C(=O)CSc2n[nH]c(-c3ccc(OC)cc3)n2)CC1 the results were HEK293 tox -4% and USP1 inh inconclusive.
C=CCN(CC=C)C(=S)NC(=O)c1ccc(OC)cc1 was read as HEK293 tox 0.63µM*, USP1 inh -3%, EPAC1 ag -1%, EPAC2 antag -17%, EPAC2 agonist -1% and EPAC1 antagonist -24%.
CC(=O)c1ccc2c3c(cccc13)CC2 was read as HEK293 tox -8%, USP1 inh -20%, EPAC1 ag -1%, EPAC2 antag 8%, EPAC2 agonist 0% and EPAC1 antagonist 2%.
